{
  "source": "ChEMBL document CHEMBL4649994",
  "biological_target": "T1, Transcription intermediary factor 1-alpha (Homo sapiens) (UniProt O15164)",
  "T1 sequence (whole entry)": "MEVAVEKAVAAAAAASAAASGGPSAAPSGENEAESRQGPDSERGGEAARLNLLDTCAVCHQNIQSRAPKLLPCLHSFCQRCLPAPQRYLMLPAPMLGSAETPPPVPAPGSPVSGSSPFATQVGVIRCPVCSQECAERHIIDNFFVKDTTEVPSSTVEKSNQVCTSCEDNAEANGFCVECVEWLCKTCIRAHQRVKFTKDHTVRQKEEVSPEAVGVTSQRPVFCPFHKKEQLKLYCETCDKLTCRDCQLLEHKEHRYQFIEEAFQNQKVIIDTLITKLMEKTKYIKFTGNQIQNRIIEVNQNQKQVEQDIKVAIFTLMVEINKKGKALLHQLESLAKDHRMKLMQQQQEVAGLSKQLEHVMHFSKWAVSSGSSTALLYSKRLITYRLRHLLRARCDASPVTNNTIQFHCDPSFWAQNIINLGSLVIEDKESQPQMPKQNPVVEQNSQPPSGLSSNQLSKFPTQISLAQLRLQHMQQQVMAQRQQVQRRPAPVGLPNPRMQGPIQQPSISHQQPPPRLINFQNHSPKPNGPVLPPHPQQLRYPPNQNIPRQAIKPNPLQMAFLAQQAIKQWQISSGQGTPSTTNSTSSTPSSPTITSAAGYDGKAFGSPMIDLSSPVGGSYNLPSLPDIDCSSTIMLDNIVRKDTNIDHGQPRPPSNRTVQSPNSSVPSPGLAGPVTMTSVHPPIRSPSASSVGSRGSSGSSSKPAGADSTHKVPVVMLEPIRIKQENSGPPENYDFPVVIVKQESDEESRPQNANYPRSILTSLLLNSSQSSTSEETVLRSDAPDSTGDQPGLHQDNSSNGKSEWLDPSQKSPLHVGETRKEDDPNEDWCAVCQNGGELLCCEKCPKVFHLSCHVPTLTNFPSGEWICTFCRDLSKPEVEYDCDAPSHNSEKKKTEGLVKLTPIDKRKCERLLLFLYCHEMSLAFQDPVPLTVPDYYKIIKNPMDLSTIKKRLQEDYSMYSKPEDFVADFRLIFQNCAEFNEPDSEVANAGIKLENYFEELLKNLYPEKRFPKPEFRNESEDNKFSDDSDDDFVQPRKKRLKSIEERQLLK",
  "conditions": "Compound concentration 10.0 uM, Protein concentration 2.0 uM",
  "data": [
    {"smiles": "COc1ccccc1S(=O)(=O)Nc1ccc2c(c1)CN(C)C(=O)N2", "values": [
      {"measurement": "ΔTm", "result": 0.62, "unit": "°C"}
    ]}
  ]
}
